# Counter-ions that a name gives are not always drawn. ± gives the standard deviation of the averaged measurements.
# Experiments:
# [1] = test system: Saccharomyces cerevisiae BY4741 SeMeCo community; test: mean cell size (pixel area) (pixels); higher = larger cells; conditions: 10 µM; 24 h; SM minimal medium
# Summary of the method: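 Mean cell pixel area per well was determined by automated confocal microscopy with Harmony analysis of paraformaldehyde-fixed cells. The cells, a Saccharomyces cerevisiae BY4741 community of four plasmids that each complement one auxotrophy and carry a fluorescent marker, were incubated for 24 h with drug at a final 10 µM in SM medium in 384-well plates. Numbers are averaged over 3 replicates. Same SeMeCo high-content imaging drug screen: Selleck FDA-approved drugs at 10 µM, 24 h in SM medium, 384-well plates, 3 replicates.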
# [2] = test system: Saccharomyces cerevisiae BY4741 SeMeCo community; test: z-score of prototroph abundance vs DMSO median; higher = larger share of this subpopulation than in DMSO controls; conditions: 10 µM; 24 h; SM minimal medium; subpopulation (auxotrophy): Prototroph
# Summary of the method: (§1)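 Scoring was based on each subpopulation's abundance, expressed as a z-score against the vehicle-well median. A Saccharomyces cerevisiae BY4741 community with four plasmids, each restoring one auxotrophy and encoding a distinct fluorescent protein, was pre-grown overnight to OD600 1.0, diluted to 0.3, and added at 70 µl to 384-well plates acoustically predosed with library drugs (10 µM final). It then grew 24 h in minimal SM medium before paraformaldehyde fixation and automated confocal microscopy, with single-auxotroph fluorescent strains setting thresholds and autofluorescence correction.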
# [3] = test system: Saccharomyces cerevisiae BY4741 SeMeCo community; test: z-score of subpopulation abundance vs DMSO median, subpopulation auxotrophic for M; higher = larger share of this subpopulation than in DMSO controls; conditions: 10 µM; 24 h; SM minimal medium; subpopulation (auxotrophy): M
# Summary of the method: as §1
# [4] = test system: Saccharomyces cerevisiae BY4741 SeMeCo community; test: z-score of subpopulation abundance vs DMSO median, subpopulation auxotrophic for L; higher = larger share of this subpopulation than in DMSO controls; conditions: 10 µM; 24 h; SM minimal medium; subpopulation (auxotrophy): L
# Summary of the method: as §1
# [5] = test system: Saccharomyces cerevisiae BY4741 SeMeCo community; test: z-score of subpopulation abundance vs DMSO median, subpopulation auxotrophic for U; higher = larger share of this subpopulation than in DMSO controls; conditions: 10 µM; 24 h; SM minimal medium; subpopulation (auxotrophy): U
# Summary of the method: as §1
# [6] = test system: Saccharomyces cerevisiae BY4741 SeMeCo community; test: z-score of subpopulation abundance vs DMSO median, subpopulation auxotrophic for H; higher = larger share of this subpopulation than in DMSO controls; conditions: 10 µM; 24 h; SM minimal medium; subpopulation (auxotrophy): H
# Summary of the method: as §1
# [7] = test system: Saccharomyces cerevisiae BY4741 SeMeCo community; test: z-score of subpopulation abundance vs DMSO median, subpopulation auxotrophic for LM; higher = larger share of this subpopulation than in DMSO controls; conditions: 10 µM; 24 h; SM minimal medium; subpopulation (auxotrophy): LM
# Summary of the method: as §1
# [8] = test system: Saccharomyces cerevisiae BY4741 SeMeCo community; test: z-score of subpopulation abundance vs DMSO median, subpopulation auxotrophic for HM; higher = larger share of this subpopulation than in DMSO controls; conditions: 10 µM; 24 h; SM minimal medium; subpopulation (auxotrophy): HM
# Summary of the method: as §1
# [9] = test system: Saccharomyces cerevisiae BY4741 SeMeCo community; test: z-score of subpopulation abundance vs DMSO median, subpopulation auxotrophic for HU; higher = larger share of this subpopulation than in DMSO controls; conditions: 10 µM; 24 h; SM minimal medium; subpopulation (auxotrophy): HU
# Summary of the method: as §1
# [10] = test system: Saccharomyces cerevisiae BY4741 SeMeCo community; test: z-score of subpopulation abundance vs DMSO median, subpopulation auxotrophic for HL; higher = larger share of this subpopulation than in DMSO controls; conditions: 10 µM; 24 h; SM minimal medium; subpopulation (auxotrophy): HL
# Summary of the method: as §1
# [11] = test system: Saccharomyces cerevisiae BY4741 SeMeCo community; test: z-score of subpopulation abundance vs DMSO median, subpopulation auxotrophic for HLU; higher = larger share of this subpopulation than in DMSO controls; conditions: 10 µM; 24 h; SM minimal medium; subpopulation (auxotrophy): HLU
# Summary of the method: as §1
# [12] = test system: Saccharomyces cerevisiae BY4741 SeMeCo community; test: z-score of subpopulation abundance vs DMSO median, subpopulation auxotrophic for HLM; higher = larger share of this subpopulation than in DMSO controls; conditions: 10 µM; 24 h; SM minimal medium; subpopulation (auxotrophy): HLM
# Summary of the method: as §1
# [13] = test system: Saccharomyces cerevisiae BY4741 SeMeCo community; test: z-score of subpopulation abundance vs DMSO median, subpopulation auxotrophic for HUM; higher = larger share of this subpopulation than in DMSO controls; conditions: 10 µM; 24 h; SM minimal medium; subpopulation (auxotrophy): HUM
# Summary of the method: as §1
# [14] = test system: Saccharomyces cerevisiae BY4741 SeMeCo community; test: z-score of subpopulation abundance vs DMSO median, subpopulation auxotrophic for LUM; higher = larger share of this subpopulation than in DMSO controls; conditions: 10 µM; 24 h; SM minimal medium; subpopulation (auxotrophy): LUM
# Summary of the method: as §1
# [15] = test system: Saccharomyces cerevisiae BY4741 SeMeCo community; test: z-score of subpopulation abundance vs DMSO median, subpopulation auxotrophic for HLUM; higher = larger share of this subpopulation than in DMSO controls; conditions: 10 µM; 24 h; SM minimal medium; subpopulation (auxotrophy): HLUM
# Summary of the method: as §1
# [16] = test system: Saccharomyces cerevisiae BY4741 SeMeCo community; test: z-score of subpopulation abundance vs DMSO median, subpopulation auxotrophic for LU; higher = larger share of this subpopulation than in DMSO controls; conditions: 10 µM; 24 h; SM minimal medium; subpopulation (auxotrophy): LU
# Summary of the method: as §1
# [17] = test system: Saccharomyces cerevisiae BY4741 SeMeCo community; test: z-score of subpopulation abundance vs DMSO median, subpopulation auxotrophic for UM; higher = larger share of this subpopulation than in DMSO controls; conditions: 10 µM; 24 h; SM minimal medium; subpopulation (auxotrophy): UM
# Summary of the method: as §1
SMILES,mean cell size [1],z-score of prototroph abundance [2],z-score of subpopulation abundance [3],z-score of subpopulation abundance [4],z-score of subpopulation abundance [5],z-score of subpopulation abundance [6],z-score of subpopulation abundance [7],z-score of subpopulation abundance [8],z-score of subpopulation abundance [9],z-score of subpopulation abundance [10],z-score of subpopulation abundance [11],z-score of subpopulation abundance [12],z-score of subpopulation abundance [13],z-score of subpopulation abundance [14],z-score of subpopulation abundance [15],z-score of subpopulation abundance [16],z-score of subpopulation abundance [17]
C[N+](C)(C)CCOC(=O)CCC(=O)OCC[N+](C)(C)C [Succinylcholine Chloride Dihydrate],12 ± 0.24,0.17,1.02,-0.65,0.38,-0.95,0.01,0.1,-0.93,-0.8,-0.97,-0.3,-0.03,-0.49,0.02,–,–
CN1C2CCCC1CC(NC(=O)c1nn(C)c3ccccc13)C2 (stereo not drawn) [Granisetron],12.3 ± 0.14,-0.04,1.71,–,0.07,-1.03,–,0.6,-0.71,-1.17,-0.07,-0.1,–,-0.48,-0.81,-0.92,0.55
CO/N=C(\C(=O)N[C@@H]1C(=O)N2C(C(=O)[O-])=C(C[n+]3cccc4c3CCC4)CS[C@H]12)c1csc(N)n1 [Cefpirome sulfate],12.5 ± 0.22,-0.2,0.51,–,-0.71,0.64,–,0.31,–,-0.18,-0.14,–,0,0.18,0.23,-0.12,0.21
N#Cc1ccc(Oc2ccc3c(c2)COB3O)cc1 [Crisaborole (AN2728)],–,-3.53,-1.21,–,0.49,7.63,2.61,–,3.15,–,6.18,3.78,–,3.54,5.38,4.21,–
CO/N=C(\C(=O)N[C@@H]1C(=O)N2C(C(=O)O)=C(CSc3nc(C)c(CC(=O)O)s3)CS[C@H]12)c1csc(N)n1 [Cefodizime Sodium],12.4 ± 0.13,–,-0.97,-0.39,0.88,-0.25,-1.04,-0.46,0.66,-0.84,-1.16,-1.07,-0.09,-0.74,-0.81,–,0.34
CCN(CC)C(=O)[C@@]1(c2ccccc2)C[C@H]1CN [Levomilnacipran Hydrochloride],12.1 ± 0.27,-0.02,-0.27,–,1.27,-0.22,-1.21,-0.69,1.07,–,-0.95,–,-0.17,-0.59,-0.66,-0.02,0.93
O=C(O)c1cc(O)c2c(c1)[C@H]([C@H]1c3cc(C(=O)O)cc(O)c3C(=O)c3c(O[C@@H]4O[C@H](CO)[C@@H](O)[C@H](O)[C@H]4O)cccc31)c1cccc(O[C@@H]3O[C@H](CO)[C@@H](O)[C@H](O)[C@H]3O)c1C2=O [Sennoside A],12.57 ± 0.12,0.91,-1.76,–,0.7,0,-0.8,-1.46,0.33,0.29,-0.71,-1.24,–,-0.81,-1.25,0.29,-0.14
C[C@]12CC[C@@H]3c4ccc(O)cc4CC[C@H]3[C@@H]1CCC2=O [Estrone],12.48 ± 0.098,0.49,-0.44,0.44,-0.57,-0.34,0.03,-0.17,-0.27,–,-0.08,-0.39,-0.46,-0.12,-0.85,–,-0.49
CN(C)CCCN1c2ccccc2Sc2ccc(Cl)cc21 [Chlorpromazine HCl],12.3 ± 0.24,–,0.41,–,0.63,-0.33,0.96,0.19,-0.02,-0.55,-0.85,0.11,–,0.52,0.29,-0.32,0.5
CC(=O)[C@H]1CC[C@H]2[C@@H]3CCC4=CC(=O)CC[C@]4(C)[C@H]3CC[C@]12C [Progesterone],12.5 ± 0.23,0.96,0.64,-1.51,-0.24,-1.35,-0.71,-0.71,-0.6,–,-1.13,-0.24,-0.62,-0.61,-1,–,0.01
O=c1cc(-c2ccc(O)c(O)c2)oc2cc(O)cc(O)c12 [Luteolin],12.5 ± 0.16,-0.73,-0.18,1.23,0.21,0.27,0.14,-0.39,1.42,0.22,0.05,-0.56,-0.43,0.16,-0.27,–,-0.52
C(=C\c1ccccc1)/CN1CCN(C(c2ccccc2)c2ccccc2)CC1 [Cinnarizine],12.21 ± 0.081,-1.14,-1.68,0.22,1.39,-0.62,-0.47,-0.68,1.5,0.34,1.32,-0.32,1.64,0.8,0.66,–,1.3
COC(=O)C1=C(C)NC(C)=C(C(=O)OCCN2CCN(C(c3ccccc3)c3ccccc3)CC2)C1c1cccc([N+](=O)[O-])c1 (stereo not drawn) [Manidipine 2HCl],12 ± 0.3,-1.31,2.89,0.47,-1.31,–,2.4,2.87,0.05,2.26,0.54,1.42,1.21,0.89,0.77,–,-0.8
CCn1cc(C(=O)O)c(=O)c2cnc(N3CCNCC3)nc21 [Pipemidic acid],12 ± 0.14,-0.62,0.72,-0.32,0.77,-1.07,0.15,0.81,-0.06,–,-0.49,-0.37,0.55,0.73,0.28,–,0.86

# — the supplement of paper PMC8975748
